# Several values for one entry are separate records, joined by “and”; a condition that tells them apart may be missing. Equal entries are not always repeated. Whole data set: some 2,900 compounds, median “IRF Lucia reporter activity, fold change vs agonist alone” near 0.9, cut for the highest 2% near 2.8. This excerpt belongs to a sample that is enriched for the highest values.
# What was measured:
# [1] = system: RAW-Dual; assay: IRF Lucia reporter activity, fold change vs agonist alone; cytotoxicity flag (confluency mask): cytotoxic (confluency <70% of control); higher = enhanced IRF activity
# How it was run: (§1)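 Reporter activity is given as fold change relative to agonist-alone wells. To measure it, 50 nL of library stock was pin-tooled onto RAW-Dual macrophages (50,000 cells/well, DMEM, 384-well plates), a PRR agonist followed 1 h later, and cells stayed at 37 °C, 5% CO2. Twenty hours on, supernatant was assayed for IRF (QuantiLuc luminescence) and NF-κB (QuantiBlue, 620 nm absorbance), and wells under 70% of agonist-control IncuCyte confluency in both mask sets were marked cytotoxic.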
# [2] = system: RAW-Dual; assay: IRF Lucia reporter activity, fold change vs agonist alone; cytotoxicity flag (confluency mask): not cytotoxic; higher = enhanced IRF activity
# How it was run: as §1
# [3] = system: RAW-Dual; assay: IRF Lucia reporter activity, fold change vs agonist alone; higher = enhanced IRF activity; conditions: cytotoxicity flag (confluency mask): not cytotoxic, agonist: MPLA (TLR4) […]
# How it was run: as §1
# [4] = agonist: 3'3'-cGAMP (STING) 10 ug/mL
# [5] = library stock concentration (final ~1000-fold dilution): 10 mM
structure (smiles),measurement,setting,value
O=C(CCCCCCC(=O)N/N=C/c1ccc(N(c2ccccc2)c2ccccc2)cc1)NO (library stock concentration (final ~1000-fold dilution): 10 mM),IRF Lucia reporter activity,[1]; [4],0.0199
same,IRF Lucia reporter activity,[1]; agonist: LPS (TLR4) 0.1 ug/mL,0.533
Cc1ccc(Oc2ccnc3cc(-c4cnn(C5CCNCC5)c4)ccc23)cc1 (library stock concentration (final ~1000-fold dilution): 10 mM),IRF Lucia reporter activity,[1]; [4],0.0554
same,IRF Lucia reporter activity,[1]; agonist: LPS (TLR4) 0.1 ug/mL,0.134
CCC(C)(Nc1ccnc(-c2c[nH]c3ncccc23)n1)C(=O)NCC(F)(F)F (configuration not stated) (library stock concentration (final ~1000-fold dilution): 10 mM),IRF Lucia reporter activity,[2]; [4],0.291
same,IRF Lucia reporter activity,[2]; agonist: LPS (TLR4) 0.1 ug/mL,0.35
CCC(C)(Nc1ccnc(-c2c[nH]c3ncccc23)n1)C(=O)NCC(F)(F)F (configuration not stated),IRF Lucia reporter activity,[3]; [5],0.41
Cc1cc(N2CCN(C3CNC(C(=O)N4CCSC4)C3)CC2)n(-c2ccccc2)n1 (configuration not stated),IRF Lucia reporter activity,[3]; [5],1.02
Cc1cc(N2CCN(C3CNC(C(=O)N4CCSC4)C3)CC2)n(-c2ccccc2)n1 (configuration not stated) (library stock concentration (final ~1000-fold dilution): 10 mM),IRF Lucia reporter activity,[2]; [4],0.982
same,IRF Lucia reporter activity,[2]; agonist: LPS (TLR4) 0.1 ug/mL,1.22
Cc1ccc2nc(NCCN)c3ncc(C)n3c2c1 (library stock concentration (final ~1000-fold dilution): 10 mM),IRF Lucia reporter activity,[2]; [4],2.21
same,IRF Lucia reporter activity,[2]; agonist: LPS (TLR4) 0.1 ug/mL,3.5
same,IRF Lucia reporter activity,[1]; agonist: LPS (TLR4) 0.1 ug/mL,0.0229 and 0.0291
CCOc1nc2cccc(C(=O)OCc3oc(=O)oc3C)c2n1Cc1ccc(-c2ccccc2-c2nc(=O)o[nH]2)cc1 (library stock concentration (final ~1000-fold dilution): 10 mM),IRF Lucia reporter activity,[2]; [4],1.04
same,IRF Lucia reporter activity,[2]; agonist: LPS (TLR4) 0.1 ug/mL,1.16
CCOc1nc2cccc(C(=O)OCc3oc(=O)oc3C)c2n1Cc1ccc(-c2ccccc2-c2nc(=O)o[nH]2)cc1,IRF Lucia reporter activity,[3]; [5],1.16
CNS(=O)(=O)CC1CCC(N(C)c2ncnc3[nH]ccc23)CC1.O=C(O)/C=C\C(=O)O (configuration not stated) (library stock concentration (final ~1000-fold dilution): 10 mM),IRF Lucia reporter activity,[2]; [4],0.106
same,IRF Lucia reporter activity,[2]; agonist: LPS (TLR4) 0.1 ug/mL,0.264
CC1CN(CC(=O)Nc2ccc3c(c2)Cc2cccc(-c4cc(=O)cc(N5CCOCC5)o4)c2S3)CC(C)O1 (configuration not stated) (library stock concentration (final ~1000-fold dilution): 10 mM),IRF Lucia reporter activity,[2]; [4],0.508
same,IRF Lucia reporter activity,[2]; agonist: LPS (TLR4) 0.1 ug/mL,6.62
O=c1cc(-c2cccc3c2Sc2ccccc2S3)oc(N2CCOCC2)c1,IRF Lucia reporter activity,[3]; [5],6.25
O=c1cc(N2CCOCC2)oc2c(-c3ccc4c(c3)OCCO4)csc12 (library stock concentration (final ~1000-fold dilution): 10 mM),IRF Lucia reporter activity,[2]; [4],0.12
same,IRF Lucia reporter activity,[2]; agonist: LPS (TLR4) 0.1 ug/mL,0.269
CC1CN(CC(=O)Nc2ccc3c(c2)Cc2cccc(-c4cc(=O)cc(N5CCOCC5)o4)c2S3)CC(C)O1 (configuration not stated),IRF Lucia reporter activity,[3]; [5],5.96
O=c1cc(N2CCOCC2)oc2c1ccc1ccccc12,IRF Lucia reporter activity,[3]; library stock concentration (final ~1000-fold dilution): 2 mM,1.15
O=c1cc(N2CCOCC2)oc2c1ccc1ccccc12 (library stock concentration (final ~1000-fold dilution): 2 mM),IRF Lucia reporter activity,[2]; [4],0.778
same,IRF Lucia reporter activity,[2]; agonist: LPS (TLR4) 0.1 ug/mL,1.01
O=c1cc(-c2cccc3c2Sc2ccccc2S3)oc(N2CCOCC2)c1 (library stock concentration (final ~1000-fold dilution): 10 mM),IRF Lucia reporter activity,[2]; [4],0.647
same,IRF Lucia reporter activity,[2]; agonist: LPS (TLR4) 0.1 ug/mL,5.22
CC1(c2cc(-c3cncnc3)c(F)cc2F)CCSC(N)=N1 (configuration not stated),IRF Lucia reporter activity,[3]; [5],0.717
CC1(c2cc(-c3cncnc3)c(F)cc2F)CCSC(N)=N1 (configuration not stated) (library stock concentration (final ~1000-fold dilution): 10 mM),IRF Lucia reporter activity,[2]; [4],0.823
same,IRF Lucia reporter activity,[2]; agonist: LPS (TLR4) 0.1 ug/mL,0.805
CCC(C)Nc1cc(C(=O)NC2CC3CCC(C2)N3c2ccc(C(=O)C3CC3)cn2)c(C)cc1C(N)=O (configuration not stated) (library stock concentration (final ~1000-fold dilution): 10 mM),IRF Lucia reporter activity,[2]; [4],0.482
same,IRF Lucia reporter activity,[2]; agonist: LPS (TLR4) 0.1 ug/mL,0.924
CCC(C)Nc1cc(C(=O)NC2CC3CCC(C2)N3c2ccc(C(=O)C3CC3)cn2)c(C)cc1C(N)=O (configuration not stated),IRF Lucia reporter activity,[3]; [5],0.838
C[N+]1(C)C2CCC1CC(OC(=O)C(O)c1ccccc1)C2 (configuration not stated),IRF Lucia reporter activity,[3]; [5],0.953
C[N+]1(C)C2CCC1CC(OC(=O)C(O)c1ccccc1)C2 (configuration not stated) (library stock concentration (final ~1000-fold dilution): 10 mM),IRF Lucia reporter activity,[2]; [4],1.01
same,IRF Lucia reporter activity,[2]; agonist: LPS (TLR4) 0.1 ug/mL,1.29
O=C(Nc1ccc(OC(F)(F)Cl)cc1)c1cnc(N2CCC(O)C2)c(-c2ccn[nH]2)c1 (configuration not stated) (library stock concentration (final ~1000-fold dilution): 10 mM),IRF Lucia reporter activity,[2]; [4],0.296
same,IRF Lucia reporter activity,[2]; agonist: LPS (TLR4) 0.1 ug/mL,1.27
CCn1c(=O)c(-c2cc(NC(=O)Nc3ccccc3)c(F)cc2Br)cc2cnc(NC)cc21 (library stock concentration (final ~1000-fold dilution): 10 mM),IRF Lucia reporter activity,[2]; [4],0.671
same,IRF Lucia reporter activity,[2]; agonist: LPS (TLR4) 0.1 ug/mL,0.268
